# Test results taken from PubChem BioAssay (Tox21).
# Records with an inconclusive call do not appear. Entries that show only a call come without a potency. Values without a mark were called inactive. The source made the active and inactive calls. Unless noted, calls follow the shape of the dose curve; as a rule, active = well fitted curve in the direction sought with a large enough effect in the repeat runs; inconclusive = weak or mixed curves; inactive = no such curve, though single readings can be large; an effect the other way counts as inactive or inconclusive.
# Experiments:
# [1] = target: Aryl hydrocarbon receptor (Homo sapiens) (UniProt P35869); assay: qHTS assay to identify small molecule that activate the aryl hydrocarbon receptor (AhR) signaling pathway (AID 743085);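 also: HG2L7.5c1 human HepG2 liver cells with stably integrated DRE-driven firefly reporter; series mostly up to about 70 µM; nearly all actives have a fitted effect of over 15% in size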
# Method in brief: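 HepG2 cells stably carrying a 20-DRE firefly luciferase reporter (HG2L7.5c1) treated with compound for 24 hr at 37C. Luciferase read by ONE-Glo luminescence, with CellTiter-Fluor viability read first.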
# [2] = target: Peroxisome proliferator-activated receptor gamma (Homo sapiens) (UniProt P37231); assay: qHTS assay to identify small molecule agonists of the peroxisome proliferator-activated receptor gamma (PPARg) signaling pathway (AID 743094; active = well fitted activation curve with a large enough effect in the signal ratio in the repeat runs, not every such curve was filed as active; the % refers to the signal ratio)
# Method in brief: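 Following 5 h plating at 37C, PPARg-bla HEK293H cells receive compound or DMSO for 17 h; fluorescence intensity is recorded after LiveBLAzer B/G loading for 1 h at room temperature.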
# [3] = qHTS assay to identify small molecule phospholipidosis (PLD) inducers (AID 1259344; active = well fitted curve in the direction sought with a large enough effect; an effect the other way counts as inactive or inconclusive)
# Method in brief: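 HepG2 cells, 900/well, treated with compound plus LipidTOX Red for 24 h at 37 C; amiodarone positive and DMSO negative controls. Fixed with paraformaldehyde/Hoechst, then high-content imaging scored LipidTOX pit count and integrated intensity per well and per cell.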
# [4] = qHTS assay to identify aromatase inhibitors - cell viability counter screen (AID 743084);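 also: cells stimulated with testosterone during compound exposure; nearly all actives have a fitted effect of over 55% in size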
# [5] = qHTS assay to identify small molecule that activate the aryl hydrocarbon receptor (AhR) signaling pathway - cell viability counter screen (AID 743086); also: nearly all actives have a fitted effect of over 45% in size; also: potency is read from the fitted curve at half-maximal effect
# Method in brief: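 HepG2-AhR-luc (HG2L7.5c1) cells, 4000/well, treated 24 h at 37 C with compound; viability measured as CellTiter-Fluor fluorescence after 30 min in the same wells as the luciferase read.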
# [6] = target: Nuclear receptor subfamily 1 group I member 2 (Rattus norvegicus) (UniProt Q9R1A7); assay: Rat pregnane X receptor (rPXR) activation by small molecules, qHTS assay (AID 1346983); settings: rPXR luciferase reporter cells, One-Glo luminescence, 24 h; max activation: active compounds read high; also: nearly all actives have a fitted effect of over 20% in size
# Method in brief: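 Cell-based rPXR activation assay: rPXR cells, 2,000 per well, rested 5hr at 37 C, then exposed to compounds in DMSO for 24 hr at 37 C. Luciferase activity read by One-Glo luminescence after 30 min at room temperature.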
# [7] = target: Nuclear receptor subfamily 1 group I member 2 (Homo sapiens) (UniProt O75469); assay: CYP3A4 induction through human pregnane X receptor (PXR) by small molecules, qHTS assay (AID 1346984); also: nearly all actives have a fitted effect of over 40% in size; also: potency is read from the fitted curve at half-maximal effect
# Method in brief: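 qHTS, concentration-response format: HepG2 DPX-2 line, PXR/CYP3A4-luc. Exposure 24 h, 37C. Substrate Luciferin-IPA 3uM final, 3 h. Detection One-Glo, 30 min RT.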
# [8] = target: Nuclear receptor subfamily 1 group I member 2 (Homo sapiens) (UniProt O75469); assay: Human pregnane X receptor (PXR) activation by small molecules, qHTS assay (AID 1346985); also: nearly all actives have a fitted effect of over 40% in size; also: potency is read from the fitted curve at half-maximal effect
# Method in brief: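 DPX-2 cells (HepG2 co-transfected with a PXR response element and a CYP3A4-promoter luciferase construct) were seeded at 2,000 per well, rested 5 hr at 37C, then exposed to DMSO-dissolved compounds for 24 hr. Activation was read as luciferase luminescence.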
# Nuclear receptor subfamily 1 group I member 2 (Rattus norvegicus), sequence (Q9R1A7 whole entry, looked up): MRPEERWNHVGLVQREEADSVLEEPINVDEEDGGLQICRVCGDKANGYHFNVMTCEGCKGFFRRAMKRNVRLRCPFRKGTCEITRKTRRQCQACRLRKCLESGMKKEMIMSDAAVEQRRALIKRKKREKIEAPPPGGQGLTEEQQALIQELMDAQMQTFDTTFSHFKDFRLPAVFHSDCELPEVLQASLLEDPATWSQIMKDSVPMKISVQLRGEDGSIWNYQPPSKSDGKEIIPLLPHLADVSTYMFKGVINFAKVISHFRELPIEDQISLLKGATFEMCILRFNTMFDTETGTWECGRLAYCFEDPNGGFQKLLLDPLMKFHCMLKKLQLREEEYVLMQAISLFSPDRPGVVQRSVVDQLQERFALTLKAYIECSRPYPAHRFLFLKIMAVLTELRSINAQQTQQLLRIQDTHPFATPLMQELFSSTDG
# Aryl hydrocarbon receptor (Homo sapiens), sequence (P35869 whole entry, looked up): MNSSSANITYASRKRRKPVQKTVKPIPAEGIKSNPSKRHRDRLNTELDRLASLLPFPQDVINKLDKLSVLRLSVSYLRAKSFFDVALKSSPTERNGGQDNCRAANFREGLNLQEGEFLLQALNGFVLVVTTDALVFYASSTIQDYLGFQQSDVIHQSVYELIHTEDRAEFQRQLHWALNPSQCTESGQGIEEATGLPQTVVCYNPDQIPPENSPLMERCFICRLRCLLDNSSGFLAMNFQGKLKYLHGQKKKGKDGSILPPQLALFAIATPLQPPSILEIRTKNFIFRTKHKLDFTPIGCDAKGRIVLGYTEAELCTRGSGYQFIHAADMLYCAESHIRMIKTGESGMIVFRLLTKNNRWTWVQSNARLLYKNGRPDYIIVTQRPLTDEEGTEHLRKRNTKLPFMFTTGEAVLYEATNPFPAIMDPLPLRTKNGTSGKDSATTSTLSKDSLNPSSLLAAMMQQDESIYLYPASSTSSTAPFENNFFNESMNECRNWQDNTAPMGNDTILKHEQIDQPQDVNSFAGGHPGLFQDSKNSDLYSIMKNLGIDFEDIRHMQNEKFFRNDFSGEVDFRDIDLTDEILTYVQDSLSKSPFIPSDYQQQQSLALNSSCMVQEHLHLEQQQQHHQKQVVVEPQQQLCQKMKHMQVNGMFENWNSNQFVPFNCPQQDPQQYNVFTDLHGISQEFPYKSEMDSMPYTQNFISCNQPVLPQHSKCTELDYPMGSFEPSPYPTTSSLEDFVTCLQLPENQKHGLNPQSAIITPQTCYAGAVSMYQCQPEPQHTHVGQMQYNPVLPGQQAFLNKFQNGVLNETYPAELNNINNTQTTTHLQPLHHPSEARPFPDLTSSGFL
# Peroxisome proliferator-activated receptor gamma (Homo sapiens), sequence (P37231 whole entry, looked up): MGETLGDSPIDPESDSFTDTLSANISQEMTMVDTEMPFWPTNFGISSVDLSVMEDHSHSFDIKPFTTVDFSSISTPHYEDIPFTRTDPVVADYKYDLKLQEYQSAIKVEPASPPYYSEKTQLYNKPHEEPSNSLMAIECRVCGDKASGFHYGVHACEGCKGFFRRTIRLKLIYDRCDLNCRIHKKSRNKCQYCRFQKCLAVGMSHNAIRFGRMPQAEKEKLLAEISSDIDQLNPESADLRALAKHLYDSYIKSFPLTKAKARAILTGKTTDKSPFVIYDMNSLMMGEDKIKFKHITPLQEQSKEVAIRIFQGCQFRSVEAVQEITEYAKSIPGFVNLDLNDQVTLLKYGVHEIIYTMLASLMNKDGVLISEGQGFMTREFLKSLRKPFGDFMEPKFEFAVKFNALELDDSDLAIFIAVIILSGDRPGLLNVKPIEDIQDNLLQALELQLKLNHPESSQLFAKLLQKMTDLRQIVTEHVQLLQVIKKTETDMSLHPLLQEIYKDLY
smiles,measurement,setting,value
COc1cc2[nH]c(C)c(CCN3CCN(c4ccccc4)CC3)c2cc1OC,Potency,[1],inactive
same,Potency,[2],inactive
same,Potency,[3],inactive
CCC(=O)O[C@H]1CC[C@H]2[C@@H]3CCc4cc(O)ccc4[C@H]3CC[C@]12C,Potency,[4],inactive
same,Potency,[5],inactive
same,Potency,[2],inactive
same,Potency,[3],inactive
CN(C)CCC=C1c2ccccc2C(C)(C)c2ccccc21,Potency,[4],inactive
same,Potency,[1],inactive
same,max activation,[6],6.91%
same,Potency,[7],22.4 µM (active)
same,Potency,[8],25.1 µM (active)
CC1(C)S[C@@H]2[C@H](NC(=O)C(C(=O)Oc3ccc4c(c3)CCC4)c3ccccc3)C(=O)N2[C@H]1C(=O)O (stereo partly specified),Potency,[4],inactive
same,Potency,[5],inactive
same,Potency,[2],inactive
same,Potency,[3],inactive
CN1[C@@H]2CCC[C@H]1CC(NC(=O)c1nn(C)c3ccccc13)C2 (stereo partly specified),Potency,[1],inactive
same,Potency,[5],inactive
same,Potency,[2],inactive
same,Potency,[3],inactive
CN1CC(O)c2cc(N=NC(N)=O)c(O)cc21 (stereo unspecified),Potency,[1],inactive
same,Potency,[3],inactive
COC(=O)C1=C(C)NC(C)=C(C(=O)O[C@H]2CCN(Cc3ccccc3)C2)[C@H]1c1cccc([N+](=O)[O-])c1,Potency,[1],inactive
same,Potency,[5],29.8 µM (active)
same,Potency,[3],inactive
CCC(Oc1ccccc1)C(=O)N[C@@H]1C(=O)N2[C@@H]1SC(C)(C)[C@@H]2C(=O)O (stereo partly specified),Potency,[4],inactive
same,Potency,[1],inactive
same,Potency,[5],inactive
same,Potency,[2],inactive
same,max activation,[6],-1.86%
same,Potency,[7],inactive
same,Potency,[8],inactive
CCCCCCCC(=O)CC[C@@H]1[C@@H](C/C=C\CCCC(=O)OC(C)C)[C@@H](O)C[C@H]1O,Potency,[4],inactive
same,Potency,[5],inactive
same,Potency,[2],inactive
same,Potency,[3],inactive
COc1cc(NCCCC(C)N)c2ncccc2c1 (stereo unspecified),Potency,[2],inactive
same,Potency,[3],inactive
CC(C)Cc1ccc([C@@H](C)C(=O)NS(C)(=O)=O)cc1,Potency,[4],inactive
same,Potency,[1],inactive
same,Potency,[5],inactive
same,Potency,[2],inactive
same,max activation,[6],-2.09%
same,Potency,[7],inactive
same,Potency,[8],inactive
CC[C@H]1OC(=O)[C@H](C)[C@@H](O[C@H]2C[C@@](C)(OC)[C@@H](O)[C@H](C)O2)[C@H](C)[C@@H](O[C@@H]2O[C@H](C)C[C@H](N(C)C)[C@H]2O)[C@](C)(O)C[C@@H](C)[C@@H]2N[C@@H](COCCOC)O[C@@H]([C@H]2C)[C@]1(C)O,Potency,[4],inactive
same,Potency,[5],inactive
same,Potency,[2],inactive
same,Potency,[3],inactive
C#C[C@]1(OC(C)=O)CC[C@H]2[C@@H]3CCC4=CC(=O)CC[C@@H]4[C@H]3CC[C@@]21C,Potency,[5],inactive
same,Potency,[2],inactive
same,PLD induction,[3],1.06% [at 7.66 µM]
CC(CN(C)C)CN1c2ccccc2Sc2ccc(C(F)(F)F)cc21 (stereo unspecified),Potency,[4],inactive
same,Potency,[1],inactive
same,max activation,[6],2.66%
same,Potency,[7],12.6 µM (active)
same,Potency,[8],25.1 µM (active)
COc1ccc(CC2c3cc(OC)c(OC)cc3CC[N+]2(C)CCC(=O)OCCCCCOC(=O)CC[N+]2(C)CCc3cc(OC)c(OC)cc3C2Cc2ccc(OC)c(OC)c2)cc1OC (stereo unspecified),Potency,[4],inactive
same,Potency,[1],inactive
same,Potency,[5],inactive
same,max activation,[6],-3.66%
same,Potency,[7],inactive
same,Potency,[8],inactive
Cc1ccc(/C(=C\CN2CCCC2)c2cccc(/C=C/C(=O)O)n2)cc1,Potency,[5],inactive
same,Potency,[3],inactive
COc1ccc(C(=O)Nc2ccccc2CCC2CCCCN2C)cc1 (stereo unspecified),Potency,[1],inactive
same,Potency,[2],inactive
same,Potency,[3],inactive
CCCC1([C@H](O)C/C=C/[C@H]2[C@H](O)CC(=O)[C@@H]2CCCCCCC(=O)OC)CCC1,Potency,[1],inactive
same,Potency,[5],inactive
same,PLD induction,[3],0.112% [at 7.66 µM]
Cc1c(N)nc(C(CC(N)=O)NCC(N)C(N)=O)nc1C(=O)NC(C(=O)NC(C)C(O)C(C)C(=O)NC(C(=O)NCCc1nc(-c2nc(C(=O)NCCCN[C@@H](C)c3ccccc3)cs2)cs1)C(C)O)C(O[C@@H]1O[C@@H](CO)[C@@H](O)[C@H](O)[C@@H]1O[C@H]1O[C@H](CO)[C@@H](O)[C@H](OC(N)=O)[C@@H]1O)c1cnc[nH]1 (stereo partly specified),Potency,[5],inactive
same,PLD induction,[3],1.81% [at 7.66 µM]
CCOC(=O)Oc1c(OC)cc(C(=O)O[C@@H]2C[C@@H]3CN4CCc5c([nH]c6cc(OC)ccc56)[C@H]4C[C@@H]3[C@H](C(=O)OC)[C@H]2OC)cc1OC,max activation,[6],-0.121%
CC(CN(C)C)CN1c2ccccc2S(=O)(=O)c2ccccc21 (stereo unspecified),Potency,[1],inactive
same,Potency,[2],inactive
same,Potency,[3],inactive
O=C(NOC[C@H](O)CO)c1ccc(F)c(F)c1Nc1ccc(I)cc1F,Potency,[4],inactive
same,Potency,[5],inactive
same,Potency,[2],inactive
same,Potency,[3],inactive
C[C@]12C=CC(=O)C=C1CC[C@@H]1[C@@H]2[C@@H](O)C[C@@]2(C)[C@H]1CC[C@]2(O)C(=O)COC(=O)CCC(=O)O,Potency,[4],inactive
same,Potency,[5],inactive
same,Potency,[2],inactive
same,Potency,[3],inactive
CN1CCN(CCCN2c3ccccc3Sc3ccccc32)CC1,Potency,[1],inactive
same,Potency,[2],inactive
same,Potency,[3],inactive
CCCCCCCCCCCCCCCCCCCCCC(=O)Nc1ccn([C@@H]2O[C@H](CO)[C@@H](O)[C@@H]2O)c(=O)n1,Potency,[4],inactive
same,Potency,[1],inactive
same,Potency,[5],inactive
same,Potency,[2],inactive
same,max activation,[6],-4.2%
same,Potency,[7],inactive
same,Potency,[8],inactive
CC(O)[C@H]1CC[C@H]2[C@@H]3CC[C@@H]4C[C@@H](O)CC[C@]4(C)[C@H]3CC[C@]12C (stereo partly specified),Potency,[4],inactive
same,Potency,[1],inactive
same,Potency,[5],inactive
same,Potency,[2],inactive
same,max activation,[6],2.94%
same,Potency,[7],inactive
same,Potency,[8],inactive
O=P(O)(O)OC[C@H]1O[C@](O)(COP(=O)(O)O)[C@@H](O)[C@@H]1O,Potency,[4],inactive
same,Potency,[1],inactive
same,Potency,[5],inactive
same,Potency,[2],inactive
same,max activation,[6],-2.72%
same,Potency,[7],inactive
same,Potency,[8],inactive
CC(=O)Oc1cccc(C(=O)O)c1OC(C)=O,Potency,[4],inactive
same,Potency,[1],inactive
same,Potency,[5],inactive
same,Potency,[2],inactive
same,max activation,[6],-1.97%
same,Potency,[7],inactive
same,Potency,[8],inactive
C=C1C(=C/C=C2\CCC[C@]3(C)[C@@H]([C@H](C)/C=C/[C@H](C)C(C)C)CC[C@@H]23)C[C@@H](O)C[C@@H]1O,Potency,[5],inactive
same,Potency,[3],inactive
COc1cc([C@@H]2c3cc4c(cc3C(O[C@@H]3O[C@@H]5CO[C@@H](C)O[C@H]5[C@H](O)[C@H]3O)C3COC(=O)[C@@H]32)OCO4)cc(OC)c1OP(=O)(O)O (stereo partly specified),Potency,[4],inactive
same,Potency,[5],inactive
same,Potency,[2],inactive
same,PLD induction,[3],0.0559% [at 1.53 µM]
O=C(Nc1ccc(/C=C/c2ccc(NC(=O)c3cc(S(=O)(=O)O)c4cccnc4c3O)cc2S(=O)(=O)O)c(S(=O)(=O)O)c1)c1cc(S(=O)(=O)O)c2cccnc2c1O,Potency,[1],inactive
same,Potency,[5],inactive
same,Potency,[2],inactive
same,PLD induction,[3],-0.0305% [at 7.66 µM]
